# Data as given in the supplement of paper PMC8975748.
# Where a name gives a salt, the structure may show the parent alone. ± gives the standard deviation of the averaged measurements.
# Test system: Saccharomyces cerevisiae BY4741 SeMeCo community
# Assay: mean cell size (pixel area) (pixels); higher = larger cells
# Conditions: 10 µM; 24 h; SM minimal medium
# Method in brief: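 A Saccharomyces cerevisiae BY4741 community carrying four plasmids, each with a fluorescent marker and each complementing one auxotrophy, was exposed for 24 h to drug at a final 10 µM in SM medium in acoustically predosed 384-well plates. The overnight preculture (OD600 = 1.0) was diluted to OD600 = 0.3 before 70 µl was added per well. Cells were then fixed with paraformaldehyde, imaged by automated confocal microscopy and analysed in Harmony to derive mean cell pixel area per well, averaged over 3 replicates. Same SeMeCo high-content imaging drug screen: Selleck FDA-approved drugs at 10 µM, 24 h in SM medium, 384-well plates, 3 replicates.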
row,SMILES,mean cell size
1,NCCNc1ccc(NCCN)c2c1C(=O)c1ccncc1C2=O [Pixantrone Maleate],11.8 ± 0.17
2,O=C(O[C@H]1CN2CCC1CC2)N1CCc2ccccc2[C@@H]1c1ccccc1 [Solifenacin succinate],12.1 ± 0.28
3,CC(=O)N1CCN(c2ccc(OCC3COC(Cn4ccnc4)(c4ccc(Cl)cc4Cl)O3)cc2)CC1 (stereo not given) [Ketoconazole],11.9 ± 0.21
4,Cc1nccn1CC1CCc2c(c3ccccc3n2C)C1=O (stereo not given) [Ondansetron Hydrochloride Dihydrate],12.3 ± 0.24
5,Nc1nnc(-c2cccc(Cl)c2Cl)c(N)n1 [Lamotrigine],12.37 ± 0.07
6,CC(=O)NS(=O)(=O)c1ccc(N)cc1 [Sulfacetamide Sodium],12.4 ± 0.26
7,COc1c(N2CCNC(C)C2)c(F)cc2c(=O)c(C(=O)O)cn(C3CC3)c12 (stereo not given) [Gatifloxacin],12.4 ± 0.17
8,CCCCC(F)(F)[C@@]1(O)CC[C@H]2[C@@H](CC(=O)[C@@H]2CCCCCCC(=O)O)O1 [Lubiprostone],12.6 ± 0.28
9,CN(C)CCc1c[nH]c2ccc(Cn3cncn3)cc12 [Rizatriptan Benzoate],12.63 ± 0.099
10,CCCCCCCCCCCCCCCCCCOP(=O)([O-])OC1CC[N+](C)(C)CC1 [Perifosine (KRX-0401)],9.8 ± 0.56
11,OC(Cn1cncn1)(Cn1cncn1)c1ccc(F)cc1F [Fluconazole],11.98 ± 0.059
12,Cc1cc(/C=C/c2ccc3cc(N(C)C)ccc3[n+]2C)c(C)n1-c1ccccc1 [pyrvinium],12.38 ± 0.085
13,O=S(=O)(O)CCCCOC[C@H]1O[C@@H]2O[C@H]3[C@H](O)[C@@H](O)[C@@H](O[C@H]4[C@H](O)[C@@H](O)[C@@H](O[C@H]5[C@H](O)[C@@H](O)[C@@H](O[C@H]6[C@H](O)[C@@H](O)[C@@H](O[C@H]7[C@H](O)[C@@H](O)[C@@H](O[C@H]8[C@H](O)[C@@H](O)[C@@H](O[C@H]1[C@H](O)[C@H]2O)O[C@@H]8CO)O[C@@H]7COCCCCS(=O)(=O)O)O[C@@H]6COCCCCS(=O)(=O)O)O[C@@H]5COCCCCS(=O)(=O)O)O[C@@H]4COCCCCS(=O)(=O)O)O[C@@H]3COCCCCS(=O)(=O)O,12.1 ± 0.26
14,CCCN(CCC)CCc1cccc2c1CC(=O)N2 [Ropinirole HCl],12.4 ± 0.22
15,OC1(c2ccc(Cl)c(C(F)(F)F)c2)CCN(CCCC(c2ccc(F)cc2)c2ccc(F)cc2)CC1 [Penfluridol],11.65 ± 0.089
16,NNc1nncc2ccccc12 [Hydralazine HCl],11.8 ± 0.14
17,CC1(C)S[C@@H]2[C@H](NC(=O)Cc3ccccc3)C(=O)N2[C@H]1C(=O)O [Benzylpenicillin potassium],12.1 ± 0.18
18,COc1ccc(C2CNC(=O)C2)cc1OC1CCCC1 (stereo not given) [Rolipram],12.4 ± 0.3
19,CC1(C)S[C@@H]2[C@H](NC(=O)[C@H](N)c3ccccc3)C(=O)N2[C@H]1C(=O)O [Ampicillin sodium],12.3 ± 0.15
20,O=C(CCCN1CC=C(n2c(=O)[nH]c3ccccc32)CC1)c1ccc(F)cc1 [Droperidol],12.61 ± 0.072

row,SMILES,mean cell size
1,CCc1nc(N)nc(N)c1-c1ccc(Cl)cc1 [Pyrimethamine],12.3 ± 0.38
2,CCOC(=O)C1=C[C@]2(CC)CCCN3CCc4c(n1c1ccccc41)[C@@H]32 [Vinpocetine],12.3 ± 0.23
3,COc1ccc2c3c1O[C@H]1C[C@@H](O)C=C[C@@]31CCN(C)C2 [Galanthamine HBr],11.87 ± 0.11
4,Cn1nnc(-c2ccc(-c3ccc(N4C[C@H](COP(=O)(O)O)OC4=O)cc3F)cn2)n1 [Tedizolid Phosphate],12.5 ± 0.29
5,Cc1ccc(Sc2ccccc2N2CCNCC2)c(C)c1 [Vortioxetine],12.18 ± 0.097
6,CO/N=C(\C(=O)N[C@@H]1C(=O)N2C(C(=O)O)=CCS[C@H]12)c1csc(N)n1 [Ceftizoxime],12.47 ± 0.084
7,Cc1cc(C)nc(NS(=O)(=O)c2ccc(N)cc2)n1 [Sulfamethazine Sodium Salt],12.28 ± 0.095
8,CN1C[C@@H]2C[C@H]1CN2c1cc2c(cc1F)c(=O)c(C(=O)O)cn2C1CC1 [Danofloxacin Mesylate],12.1 ± 0.25
9,CC(C)COc1ccc(CNC(=O)N(Cc2ccc(F)cc2)C2CCN(C)CC2)cc1 [Pimavanserin],12.4 ± 0.25
10,OCCN1CCN(CCCN2c3ccccc3Sc3ccc(Cl)cc32)CC1 [Perphenazine],12.3 ± 0.2
11,CO/N=C(\C(=O)N[C@@H]1C(=O)N2C(C(=O)[O-])=C(C[n+]3cccc4c3CCC4)CS[C@H]12)c1csc(N)n1 [Cefpirome sulfate],12.5 ± 0.22
12,CO[C@H]1C[C@@H]2CC[C@@H](C)[C@@](O)(O2)C(=O)C(=O)N2CCCC[C@H]2C(=O)O[C@H]([C@H](C)C[C@@H]2CC[C@@H](O)[C@H](OC)C2)CC(=O)[C@H](C)/C=C(\C)[C@@H](O)[C@@H](OC)C(=O)[C@H](C)C[C@H](C)/C=C/C=C/C=C/1C [Rapamycin (Sirolimus)],14.19 ± 0.085
13,C[n+]1ccccc1C=NO [Pralidoxime Iodide],12.27 ± 0.1
14,Cc1onc(-c2ccccc2)c1-c1ccc(S(N)(=O)=O)cc1 [Valdecoxib],12.3 ± 0.17
15,C/C=C1\[C@H]2C=C(C)C[C@]1(N)c1ccc(=O)[nH]c1C2 [(-)-Huperzine A (HupA)],12.04 ± 0.12
16,CCN(CC)C(=O)[C@@]1(c2ccccc2)C[C@H]1CN [Levomilnacipran Hydrochloride],12.1 ± 0.27
17,CC1CCc2c(N3CCC(O)CC3)c(F)cc3c(=O)c(C(=O)O)cn1c23 (stereo not given) [Nadifloxacin],12.6 ± 0.13
18,CN(C)CCC=C1c2ccccc2CCc2ccccc21 [Amitriptyline HCl],12.3 ± 0.27
19,COc1cccc2c1C(=O)c1c(O)c3c(c(O)c1C2=O)CC(O)(C(=O)CO)CC3OC1CC(N)C(O)C(C)O1 (stereo not given) [Doxorubicin (Adriamycin) HCl],13.68 ± 0.1
20,CC(C)COCC(CN(Cc1ccccc1)c1ccccc1)N1CCCC1 (stereo not given) [Bepridil hydrochloride],12.5 ± 0.16
